This passage reports growth results from PubChem BioAssay (NCI).

Test systems include NCI-H23 lung; NCI-H226 lung; NCI-H322M lung; HOP-62 NSCLC; NCI-H460 lung; HOP-92 NSCLC; NCI-H522 lung; A549/ATCC NSCLC; 786-0 renal; COLO 205 colon.
Holding throughout (experiment): NCI-60 one-dose screen, 48 h (100 = growth as untreated, 0 = no growth, -100 = all killed)
Common to all, as to settings: 10 µM unless noted

About 83,000 compounds went through this panel and 20% of them were active in at least one assay; those are over-represented in the sample as a whole.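 Note: values are percent growth. 100 is the growth of untreated cells, values between 100 and 0 indicate rising inhibition; between -100 and 0 indicates cell death.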 A number with no mark means an inactive call. Calls of active or inactive are those of the source. Rule for the calls: active = growth percent below 10; inactive = the rest.

Turning to `CCC(C)/C(=C\C#N)NCCCN/C(=C/C#N)C(C)CC` (stereo not given), the growth in the assay with NCI-H23 lung is 97.3%; in the assay with NCI-H226 lung, 103%; in the assay on NCI-H322M lung, 103%; with HOP-62 NSCLC it was 106%; in the assay on NCI-H460 lung, 116%; in the assay with HOP-92 NSCLC, 86.5%. Moreover, the growth with NCI-H522 lung was 83.5%; in the assay on A549/ATCC NSCLC, 103%; in the assay on 786-0 renal it was 98.1%; with COLO 205 colon it was 111%.
Regarding `O=C1/C(=C/c2ccccc2)Oc2ccc(O)c(I)c21`, the growth in the assay with NCI-H23 lung is 96.5%; in the assay on NCI-H226 lung, 74.9%; with NCI-H322M lung it was 94.5%; with HOP-62 NSCLC, 100%; with NCI-H460 lung it was 103%; in the assay on HOP-92 NSCLC it was 86%. In addition, the growth in the assay on NCI-H522 lung is 84%; with A549/ATCC NSCLC, 103%; in the assay with 786-0 renal it was 98.9%; in the assay on COLO 205 colon it was 120%.
Take `COc1ccc2c(c1)OC1=C(C(=O)OC1)C2c1cc(OC)c2c(c1)OCO2` (stereo not given): the growth in the assay with NCI-H23 lung is 46.2%; in the assay on NCI-H226 lung, 21.3%; with NCI-H322M lung, 49%; in the assay with HOP-62 NSCLC, 29.6%; in the assay on NCI-H460 lung it was 4.22% (active); with HOP-92 NSCLC it was 55%. Also, the growth was 4.87% (active) in the assay with NCI-H522 lung, 14.4% in the assay with A549/ATCC NSCLC, 20.5% with 786-0 renal and -38.1% (active) with COLO 205 colon.
Turning to `C=COC(=O)CCCCCCCCC`, the growth with NCI-H23 lung was 108%; in the assay on NCI-H226 lung, 107%; with NCI-H322M lung, 102%; in the assay on HOP-62 NSCLC it was 120%; in the assay with NCI-H460 lung it was 106%; with HOP-92 NSCLC, 99%. For the same molecule, the growth was 85.9% in the assay on NCI-H522 lung, 108% with A549/ATCC NSCLC, 102% with 786-0 renal and 111% with COLO 205 colon.
Take `NC(N)=N/N=C/c1ccc(-c2ccc(-c3cc(Cl)cc(Cl)c3)s2)cc1`: the growth in the assay with NCI-H23 lung was -39.2% (active); in the assay with NCI-H226 lung, 87.1%; in the assay on NCI-H322M lung it was 72.6%; in the assay on HOP-62 NSCLC it was 25.2%; in the assay with NCI-H460 lung, -35.7% (active); in the assay with HOP-92 NSCLC, 30%. Moreover, the growth was -0.199% (active) with NCI-H522 lung, -71.1% (active) in the assay on A549/ATCC NSCLC, -83.5% (active) with 786-0 renal and -12.9% (active) in the assay with COLO 205 colon.
Turning to `COc1ccc(C2=CC(c3cc(OC)c(OC)c(OC)c3)NC(=O)N2)cc1OC` (stereo not given), the growth is 27.3% in the assay on NCI-H23 lung; 64.3% in the assay on NCI-H226 lung; -9.67% (active) with NCI-H322M lung; 32.6% in the assay on HOP-62 NSCLC; 1.25% (active) with NCI-H460 lung; 6.24% (active) in the assay with HOP-92 NSCLC. Further, the growth with NCI-H522 lung was -8.71% (active); in the assay on A549/ATCC NSCLC it was 19%; with 786-0 renal, 27.9%; with COLO 205 colon, -24.1% (active).
On to `COc1ccc(C2C=C(c3ccc(N)cc3)N=C3SC=CN32)cc1OC` (stereo not given), for which the growth in the assay with NCI-H23 lung was 101%; in the assay on NCI-H226 lung, 107%; in the assay on NCI-H322M lung, 102%; in the assay on HOP-62 NSCLC, 108%; in the assay on NCI-H460 lung, 116%; in the assay on HOP-92 NSCLC it was 109%. Further, the growth in the assay on NCI-H522 lung is 101%; with A549/ATCC NSCLC, 99.7%; in the assay on 786-0 renal it was 104%; in the assay with COLO 205 colon, 114%.
As for `COc1ccc(-n2c(-c3ccccc3)c(-c3ccccc3)c3c(SCC(=O)N/N=C/c4ccc(Cl)cc4)ncnc32)cc1`, the growth in the assay on NCI-H23 lung is 68.2%; in the assay on NCI-H226 lung it was 76.6%; with NCI-H322M lung, 97.2%; in the assay on HOP-62 NSCLC it was 85.5%; in the assay on NCI-H460 lung it was 102%; with HOP-92 NSCLC, 66.8%. Also, the growth with NCI-H522 lung is 83.5%; in the assay on A549/ATCC NSCLC, 93.1%; in the assay on 786-0 renal, 92.5%; in the assay with COLO 205 colon, 104%.
Turning to `CCN(CC)c1ccc(CNc2ccnc3ccccc23)cc1`, the growth was 28.8% in the assay with NCI-H23 lung; 58.6% in the assay on NCI-H226 lung; 70.6% with NCI-H322M lung; 66% with HOP-62 NSCLC; 55.2% in the assay with NCI-H460 lung; -6.79% (active) with HOP-92 NSCLC. Besides, the growth in the assay on NCI-H522 lung is 56.2%; in the assay on A549/ATCC NSCLC it was 58.9%; with 786-0 renal it was 72.5%; with COLO 205 colon it was 25.6%.
Regarding `COc1ccc2c(c1)C(c1cc(OC)c3c(c1)OCO3)C1=C(COC1=O)N2` (stereo not given), the growth is 38.2% in the assay with NCI-H23 lung; 27.5% in the assay with NCI-H226 lung; 51.4% in the assay with NCI-H322M lung; 36.5% in the assay with HOP-62 NSCLC; 6.63% (active) in the assay on NCI-H460 lung; 26.9% in the assay with HOP-92 NSCLC. Moreover, the growth was -38.5% (active) with NCI-H522 lung, 14.7% in the assay with A549/ATCC NSCLC, 29.5% in the assay on 786-0 renal and -22.6% (active) with COLO 205 colon.
For `CN(CCCCN(C[C@H]1Cc2ncccc2CN1)[C@H]1CCCc2cccnc21)C1CCC(F)(F)CC1`, the growth with NCI-H23 lung was 107%; with NCI-H226 lung it was 78.4%; in the assay with NCI-H322M lung it was 95.5%; in the assay on HOP-62 NSCLC, 68.2%; in the assay with NCI-H460 lung, 99.5%; in the assay on HOP-92 NSCLC it was 70.5%. Also, the growth was 89.6% with NCI-H522 lung, 84% with A549/ATCC NSCLC, 82.5% in the assay with 786-0 renal and 87.8% with COLO 205 colon.
In the case of `C=CCn1c2ccccc2c2c3c(c4c5ccccc5n(CC=C)c4c21)C(=O)N(O)C3=O`, the growth was 24.2% in the assay on NCI-H23 lung; -97.9% (active) in the assay on NCI-H226 lung; 52.8% in the assay on NCI-H322M lung; -1.11% (active) in the assay on HOP-62 NSCLC; 8.86% (active) in the assay with NCI-H460 lung; 77.2% with HOP-92 NSCLC. Besides, the growth in the assay with NCI-H522 lung is -62.5% (active); with A549/ATCC NSCLC, 37.7%; with 786-0 renal, 15.1%; in the assay with COLO 205 colon, 56.5%.
For the molecule `Cc1ccc(S(=O)(=O)n2cc(C(=O)C(=O)N3CCOCC3)c3ccccc32)cc1`, the growth was 79.4% with NCI-H23 lung; 82.4% in the assay on NCI-H226 lung; 99.2% in the assay on NCI-H322M lung; 84.7% with HOP-62 NSCLC; 113% with NCI-H460 lung; 26.6% with HOP-92 NSCLC. Further, the growth was 75.2% in the assay on NCI-H522 lung, 114% in the assay with A549/ATCC NSCLC, 92.4% in the assay on 786-0 renal and 112% in the assay on COLO 205 colon.
In the case of `O=S(=O)(NCCCNc1nccc(-n2ccc3cccnc32)n1)c1ccc(Br)cc1`, the growth in the assay with NCI-H23 lung is 108%; in the assay with NCI-H226 lung it was 96.5%; in the assay on NCI-H322M lung, 103%; with HOP-62 NSCLC, 109%; with NCI-H460 lung it was 105%; in the assay on HOP-92 NSCLC, 109%. The growth in the assay on NCI-H522 lung was 92.6%; in the assay on A549/ATCC NSCLC, 107%; in the assay on 786-0 renal, 104%; in the assay on COLO 205 colon it was 114%.
